According to the supplement of paper PMC7411640:
Counter-ions that a name gives are not always drawn.

Test system: MDA-MB-468
Experiment: phospho-S6 immunofluorescence (DAPI-normalised), per-plate z-score; higher = higher phospho-S6 signal (less pathway suppression)
Settings: co-treatment: vehicle; 24 h
Experimental: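 GPCR-targeted compound library (MedChemExpress HY-L006) tested on MDA-MB-468 PTEN-null TNBC cells in 384-well plates at 0.1, 1 or 10 uM, combined with vehicle, GDC0941 450 nM or lapatinib 1 uM, for 24 h. Phospho-S6 (S240/244) immunofluorescence normalised to DAPI and expressed as a per-plate z-score; values are the mean of biological triplicates.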

Row | SMILES | phospho-S6 immunofluorescence (z-score)
1 | CCOCCn1c(C2CCN(CCc3ccc(C(C)(C)C(=O)O)cc3)CC2)nc2ccccc21 [Bilastine] (compound 10 µM) | -0.28
2 | COc1ccccc1Oc1c(NS(=O)(=O)c2ccc(C(C)(C)C)cc2)nc(-c2ncccn2)nc1OCCO [Bosentan] (compound 10 µM) | 1.05
3 | CC(C)C(=O)OCC(=O)[C@@]12O[C@H](C3CCCCC3)O[C@@H]1C[C@H]1[C@@H]3CCC4=CC(=O)C=C[C@]4(C)[C@H]3[C@@H](O)C[C@@]12C [Ciclesonide] (compound 10 µM) | -1.25
4 | CN1CCN(C2=Nc3ccccc3Oc3ccc(Cl)cc32)CC1 [Loxapine (succinate)] (compound 10 µM) | -1.15
5 | Cc1noc(-c2ccc(-c3ccc(CC(=O)O)cc3)cc2)c1NC(=O)O[C@H](C)c1ccccc1 [AM095 (free acid)] (compound 10 µM) | 0.82
6 | CCc1nc2c(C)nc(C)cc2n1-c1ccc(CCNC(=O)NS(=O)(=O)c2ccc(C)cc2)cc1 [Grapiprant] (compound 10 µM) | -0.51
7 | CCOC(=O)N1CCC(=C2c3ccc(Cl)cc3CCc3cccnc32)CC1 [Loratadine] (compound 10 µM) | -1.25
8 | COc1cc2nc(N3CCN(C(=O)C4CCCO4)CC3)nc(N)c2cc1OC (stereo not given) [Terazosin (hydrochloride dihydrate)] (compound 10 µM) | 0.87
9 | CC[C@H](C)[C@@H]1NC(=O)[C@H](Cc2ccc(O)cc2)NC(=O)[C@@H](N)CSSC[C@@H](C(=O)N2CCC[C@H]2C(=O)N[C@@H](CC(C)C)C(=O)NCC(N)=O)NC(=O)[C@H](CC(N)=O)NC(=O)[C@H](CCC(N)=O)NC1=O [Oxytocin (acetate)] (compound 10 µM) | -0.87
10 | O=C(O)Cn1c2c(c3cc(F)ccc31)CN(C(=O)c1cccc3ccccc13)CC2 [Setipiprant] (compound 10 µM) | -0.03
11 | OC[C@H]1O[C@@H](n2cnc3c(N[C@@H]4CCc5ccccc54)ncnc32)[C@H](O)[C@@H]1O (compound 10 µM) | 1.18
12 | C[C@H](CCC(=O)O)[C@H]1CC[C@H]2[C@@H]3CC[C@@H]4C[C@H](O)CC[C@]4(C)[C@H]3C[C@H](O)[C@]12C [Deoxycholic acid] (compound 10 µM) | -0.17
13 | CN1[C@@H]2CC[C@H]1C[C@@H](OC(=O)c1c[nH]c3ccccc13)C2 [Tropisetron (Hydrochloride)] (compound 10 µM) | -0.04
14 | O=C(COc1ccc(C(=O)c2ccccc2)cc1)NC1CCN(Cc2ccccc2)CC1 [AdipoRon] (compound 10 µM) | -1.92
15 | Cc1cc2c(cc1CC(=O)c1sccc1S(=O)(=O)Nc1onc(C)c1Cl)OCO2 [Sitaxsentan (sodium)] (compound 10 µM) | 0.45
16 | CCCN(CCN1CCN(c2ccccc2OC)CC1)C1CCc2ncsc2C1 (stereo not given) [ST-836 (hydrochloride)] (compound 10 µM) | 0.1
17 | Cc1c(Cc2ccc3ccccc3n2)c2cc(F)ccc2n1CC(=O)O (compound 10 µM) | 0.58
18 | Cc1cc(C)nc(NS(=O)(=O)c2ccc(NC(=S)NC(=O)COc3ccc(Br)cc3Cl)cc2)n1 (compound 10 µM) | 0.28
19 | N=C(N)NCCC[C@@H](NC(=O)[C@@H]1CCCN1C(=O)[C@@H]1CSSCCC(=O)N[C@@H](Cc2ccc(O)cc2)C(=O)N[C@@H](Cc2ccccc2)C(=O)N[C@@H](CCC(N)=O)C(=O)N[C@@H](CC(N)=O)C(=O)N1)C(=O)NCC(N)=O [Desmopressin (Acetate)] (compound 10 µM) | -0.41
20 | c1ccc2c(c1)N=C(N1CCNCC1)c1ccccc1N2 [DREADD agonist 21] (compound 10 µM) | -0.53
21 | N[C@@H](Cc1ccc(O)c(O)c1)C(=O)O (compound 10 µM) | -0.55
22 | COc1ccc2ccc(=O)oc2c1CC=C(C)C [Osthole] (compound 10 µM) | 0.23
23 | CC(C)c1cc(-c2ccc(F)c3ccccc23)nc(N)n1 (compound 10 µM) | 1.08
24 | CC(C)(Cc1ccc2ccccc2c1)NC[C@@H](O)COc1cccc(Cl)c1C#N [NPS-2143 (hydrochloride)] (compound 10 µM) | -9.7
25 | COc1cc(N)c(Cl)cc1C(=O)NC1CCN(CCCOc2ccc(F)cc2)CC1OC (stereo not given) [Cisapride] (compound 10 µM) | -0.58
